Source: the supplement of paper PMC8726507

The compounds below were run on Plasmodium falciparum NF54-HGL (transmission to Anopheles stephensi) (assay: percentage of barcode signal found in uninfected mosquitoes (transmission-blocking activity); higher = stronger blocking of transmission to mosquito, active = 80 or more). Settings: 10 µM; gametocyte preincubation time 24 h; readout time post-feed 8 days.
Procedure: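 The mixture was fed to Anopheles stephensi in 96-well plates as blood meals tagged with DNA-barcoded Asaia bacteria. Eight days later, mosquitoes were classed infected or uninfected by luminescence (mean + 5 SD of unfed controls). Barcodes were quantified by Luminex MagPlex-TAG in the pooled uninfected and infected Asaia cultures, background-corrected, and the score is % of barcode signal in uninfected mosquitoes = 100*Iu/(Iu+Ii).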

Row | SMILES | percentage of barcode signal found in uninfected mosquitoes
1 | COc1cncc(-c2cncc(N3CCN(c4ccncc4)CC3)n2)c1 | 63.9% (inactive)
2 | Cc1cc(C)cc(COc2ccc3c(C)c(CCC(=O)O)c(=O)oc3c2C)c1 | 1.73% (inactive)
3 | N#Cc1nc(-c2ccccc2F)oc1NCCc1ccccc1 | 1.26% (inactive)
4 | Cc1noc(C)c1C(=O)N1CCCC(c2[nH]c3c(C)cccc3c2-c2ccncc2)C1 (stereo unspecified) | 69.1% (inactive)
5 | O=C(NC1CCCCC1)N1CCN(Cc2ccc3c(c2)OCO3)CC1 | -0.671% (inactive)
6 | O=C(C1CCN(c2nnnn2-c2ccccc2)CC1)N1CCc2ccccc2C1 | 46.7% (inactive)
7 | O=C(Nc1ccc2c(c1)B(O)OC2)c1ccccc1C(F)(F)F | 84.1% (active)
8 | C[C@H]1c2cccc(O)c2C(=O)C2=C(O)[C@]3(O)C(=O)C(C(N)=O)=C(O)[C@@H](N(C)C)[C@@H]3[C@@H](O)[C@@H]21 | 41.2% (inactive)
9 | CC(Oc1cccc(Cl)c1)C(=O)Nc1ccc2oc(-c3ccncc3)nc2c1 (stereo unspecified) | 47.8% (inactive)
10 | CCOc1ccccc1C(=O)Nc1cccc(-c2nc3ncccn3c2C)c1 | 78.8% (inactive)
11 | O=C(Nc1ccc(F)c(-c2nc3cc(-c4ccccc4)cnc3[nH]2)c1)N1CCCC1 | 35.5% (inactive)
12 | CN1CCN(c2cc(-c3ccc(F)cc3)nc(-c3ccncc3)n2)CC1 | 1.2% (inactive)
13 | CC1CS(=O)(=O)CCN1/N=C/c1ccc([N+](=O)[O-])o1 (stereo unspecified) | 91.3% (active)
14 | COC(=O)C1=C(C)NC(C)=C(C(=O)OC(C)C)C1c1cccc2nonc12 (stereo unspecified) | 57.4% (inactive)
15 | COc1ccc(Cl)cc1NC(=O)CN(C)C(=O)c1cnn(-c2ccccc2)n1 | 64.6% (inactive)
16 | Cc1cccc(NC(=O)c2cc(S(=O)(=O)N(C)c3ccc(F)cc3)ccc2Cl)n1 | 46.1% (inactive)
17 | CC(C)(C)OC(=O)N1CCN(c2nccc(-c3ccc(-c4ccc(Cl)cc4)s3)n2)CC1 | 20.6% (inactive)
18 | O=C(Nc1ccnc(-c2cccnc2)n1)c1cc(C(F)(F)F)cc(C(F)(F)F)c1 | 46.9% (inactive)
19 | CCOc1ccc(-c2nc(NC(=O)CS(=O)(=O)c3ccccc3)sc2C)cc1 | -3.11% (inactive)
20 | CN1CCCC1CCO[C@](C)(c1ccccc1)c1ccc(Cl)cc1 (stereo partly specified) | 87.8% (active)
21 | CCCCc1ccc(NC(=O)Nc2ccc(O[C@H]3CCCC[C@@H]3N(C)c3ccccc3)c(F)c2)cc1 | 28.1% (inactive)
